From PubChem BioAssay (NCI) come the findings set out here.

Compounds without any hit were thinned out: in the full panel of roughly 83,000, 20% have a hit.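 Growth was measured after 48 h exposure to one concentration of compound in 96-well plates. Values under 10 count as active.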 Unmarked numbers belong to inactive results. The source made the active and inactive calls.

Test systems include SR leukemia; RPMI-8226 leukemia; OVCAR-5 ovarian; OVCAR-4 ovarian; SK-OV-3 ovarian; IGROV1 ovarian; OVCAR-3 ovarian; HS 578T breast; NCI/ADR-RES ovarian.
Holding throughout (experiment): NCI-60 one-dose screen, 48 h (100 = growth as untreated, 0 = no growth, -100 = all killed)
What all share (conditions): 10 µM unless noted

`O=C(/C=C/c1cn(-c2ccccc2)nc1-c1ccc([N+](=O)[O-])cc1)c1ccc(Cl)cc1`: the growth with SR leukemia is -22.6% (active); in the assay on RPMI-8226 leukemia, 38.3%; in the assay with OVCAR-5 ovarian, 34.2%; in the assay on OVCAR-4 ovarian it was -21.8% (active); with SK-OV-3 ovarian it was 66.5%; with IGROV1 ovarian, 48%. For the same compound, the results for the growth with OVCAR-3 ovarian, with HS 578T breast and in the assay on NCI/ADR-RES ovarian were 10.6%, -12% (active) and 41.1%, respectively.

Take `Cc1ccc(C2=Nc3c(N)ncnc3NC(c3ccc4c(c3)OCO4)C2)cc1` (stereo unspecified): the growth in the assay with SR leukemia is 15.8%; with RPMI-8226 leukemia, 40.1%; in the assay on OVCAR-5 ovarian, 74.6%; with OVCAR-4 ovarian it was 87.6%; in the assay on SK-OV-3 ovarian, 78.3%; in the assay with IGROV1 ovarian, 32%. The growth was 37.8% in the assay with OVCAR-3 ovarian, 78% in the assay with HS 578T breast and 17.8% with NCI/ADR-RES ovarian.

`CN(Cc1ccc(C(F)(F)F)cc1)CC(O)C(=O)Nc1ccc(Cl)cc1` (stereo unspecified): the growth in the assay with SR leukemia is -31.3% (active); in the assay with RPMI-8226 leukemia, -33.7% (active); with OVCAR-5 ovarian, 27.9%; in the assay on OVCAR-4 ovarian it was 15.6%; in the assay with SK-OV-3 ovarian, 70.7%; in the assay with IGROV1 ovarian, 0.563% (active). Besides, the growth in the assay on OVCAR-3 ovarian was -40.7% (active); in the assay on HS 578T breast it was 51.7%; with NCI/ADR-RES ovarian, 39.3%.

Turning to `CC(C)n1cnc2c(=S)nc[nH]c21`, the growth with SR leukemia is 74.8%; in the assay with RPMI-8226 leukemia, 72.9%; in the assay with OVCAR-5 ovarian, 121%; in the assay with OVCAR-4 ovarian, 124%; in the assay with SK-OV-3 ovarian, -99.9% (active); with IGROV1 ovarian, 114%. Further, the growth in the assay with OVCAR-3 ovarian was 105%; with HS 578T breast it was 108%; in the assay on NCI/ADR-RES ovarian, 133%.

Regarding `CNC(=O)c1cc(Oc2ccc3c(c2)sc2nc(-c4cc(OC)c(OC)c(OC)c4)cn23)ccn1`, the growth was 35.5% in the assay with SR leukemia; 21% with RPMI-8226 leukemia; 104% in the assay with OVCAR-5 ovarian; 46.2% in the assay on OVCAR-4 ovarian; 77.7% with SK-OV-3 ovarian; 72.7% with IGROV1 ovarian. Besides, the results for the growth in the assay on OVCAR-3 ovarian, in the assay with HS 578T breast and in the assay on NCI/ADR-RES ovarian were 71.9%, 70.2% and 63.5%, respectively.

Turning to `Clc1ccc(Nc2nnc(COc3ccccc3)c3ccccc23)cc1`, the growth in the assay with SR leukemia was -20.6% (active); in the assay with RPMI-8226 leukemia, -25.3% (active); in the assay with OVCAR-5 ovarian, 23.1%; in the assay with OVCAR-4 ovarian, 18.1%; in the assay with SK-OV-3 ovarian, 9.17% (active); with IGROV1 ovarian, 16.1%. Besides, the growth in the assay on OVCAR-3 ovarian is -35.1% (active); with HS 578T breast, 14.4%; with NCI/ADR-RES ovarian, -1.13% (active).

For `Cc1ccc(NC(=S)NNC(=S)NNc2ccccc2)cc1C`, the growth with SR leukemia was 56.8%; in the assay on RPMI-8226 leukemia it was 78.9%; in the assay on OVCAR-5 ovarian, 105%; with OVCAR-4 ovarian, 114%; in the assay on SK-OV-3 ovarian it was 104%; with IGROV1 ovarian, 98.5%. Also, the growth with OVCAR-3 ovarian was 73.9%; in the assay with HS 578T breast, 94.4%; in the assay on NCI/ADR-RES ovarian, 110%.

For the compound `Oc1c(Cl)cc(Cl)c2ccc(Cn3cc(-c4ccc(C(F)(F)F)cc4)nn3)nc12`, the growth in the assay with SR leukemia was -16.8% (active); in the assay with RPMI-8226 leukemia, 0.831% (active); in the assay with OVCAR-5 ovarian, 88.7%; with OVCAR-4 ovarian it was 62.2%; in the assay with SK-OV-3 ovarian, 104%; in the assay on IGROV1 ovarian it was 78.9%. Also, the values for the growth with OVCAR-3 ovarian and in the assay on HS 578T breast were -16.1% (active) and 87.7%, respectively.

Consider `COc1ccc2cc(C(=O)c3coc4ccc(O)cc34)ccc2c1`, for which the growth in the assay on SR leukemia was 78.9%; in the assay with RPMI-8226 leukemia, 91.5%; with OVCAR-5 ovarian it was 103%; in the assay on OVCAR-4 ovarian, 97.6%; in the assay with SK-OV-3 ovarian it was 77.2%; in the assay with IGROV1 ovarian, 85.2%. Besides, the values for the growth in the assay with OVCAR-3 ovarian, in the assay on HS 578T breast and in the assay on NCI/ADR-RES ovarian were 100%, 112% and 99.8%, respectively.

As for `O=c1oc2ccc([N+](=O)[O-])cc2cc1Br`, the growth with SR leukemia was 85%; with RPMI-8226 leukemia it was 107%; in the assay with OVCAR-5 ovarian, 109%; in the assay on OVCAR-4 ovarian, 109%; in the assay with SK-OV-3 ovarian, 106%; in the assay on IGROV1 ovarian it was 119%. In addition, the growth in the assay on OVCAR-3 ovarian is 111%; with HS 578T breast, 106%; with NCI/ADR-RES ovarian it was 108%.

Regarding `OCc1cccc(-c2ccc3ncc(-c4nc(NC5CC5)ncc4F)n3c2)c1`, the growth in the assay on SR leukemia is -13.5% (active); in the assay on RPMI-8226 leukemia, -29.8% (active); with OVCAR-5 ovarian, -9.98% (active); in the assay with OVCAR-4 ovarian, -1.5% (active); in the assay with SK-OV-3 ovarian it was 14%; with IGROV1 ovarian, -13.3% (active). Also, the growth is -1.89% (active) with OVCAR-3 ovarian, -29.8% (active) in the assay on HS 578T breast and -3.01% (active) with NCI/ADR-RES ovarian.

As for `CCOC(=O)C#Cc1c(C(=O)OCC)nnn1[C@@H]1O[C@H](CO)[C@H]2OC3(CCCCC3)O[C@H]21`, the growth with SR leukemia is -8.98% (active); in the assay with RPMI-8226 leukemia, 14.2%; in the assay with OVCAR-5 ovarian, 105%; with OVCAR-4 ovarian, 56%; in the assay on SK-OV-3 ovarian, 98.1%; in the assay on IGROV1 ovarian, 96%. Moreover, the growth in the assay with OVCAR-3 ovarian was 4.07% (active); with HS 578T breast, 89.7%; in the assay on NCI/ADR-RES ovarian it was 100%.

Regarding `CCn1c(=S)sc2c(Nc3ccc(F)cc3)nc(-c3cccnc3)nc21`, the growth in the assay on SR leukemia was 95.6%; with RPMI-8226 leukemia, 88%; with OVCAR-5 ovarian it was 85.8%; in the assay with OVCAR-4 ovarian, -12% (active); in the assay with SK-OV-3 ovarian it was 56.6%; in the assay on IGROV1 ovarian, 75.3%. Also, the growth was 78.7% with OVCAR-3 ovarian, 49% in the assay with HS 578T breast and 55.4% with NCI/ADR-RES ovarian.
